Source: PubChem BioAssay (The Scripps Research Institute Molecular Screening Center)
Compounds with a hit are over-represented: about 3.4% of the library has one in this group of screens.
ADAM17 inh: ADAM17 inhibition, QFRET primary screen | recombinant ADAM17, EDANS/DABCYL FRET peptide cleavage | inhibition, % at 6.95 µM | 0.83% of 370,000 active;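 active = inhibition above the mean of compounds lying between control limits plus 3 SD, set per campaign, cut at about 8.5% in these data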
Target sequence (P78536 215-824 limits assumed): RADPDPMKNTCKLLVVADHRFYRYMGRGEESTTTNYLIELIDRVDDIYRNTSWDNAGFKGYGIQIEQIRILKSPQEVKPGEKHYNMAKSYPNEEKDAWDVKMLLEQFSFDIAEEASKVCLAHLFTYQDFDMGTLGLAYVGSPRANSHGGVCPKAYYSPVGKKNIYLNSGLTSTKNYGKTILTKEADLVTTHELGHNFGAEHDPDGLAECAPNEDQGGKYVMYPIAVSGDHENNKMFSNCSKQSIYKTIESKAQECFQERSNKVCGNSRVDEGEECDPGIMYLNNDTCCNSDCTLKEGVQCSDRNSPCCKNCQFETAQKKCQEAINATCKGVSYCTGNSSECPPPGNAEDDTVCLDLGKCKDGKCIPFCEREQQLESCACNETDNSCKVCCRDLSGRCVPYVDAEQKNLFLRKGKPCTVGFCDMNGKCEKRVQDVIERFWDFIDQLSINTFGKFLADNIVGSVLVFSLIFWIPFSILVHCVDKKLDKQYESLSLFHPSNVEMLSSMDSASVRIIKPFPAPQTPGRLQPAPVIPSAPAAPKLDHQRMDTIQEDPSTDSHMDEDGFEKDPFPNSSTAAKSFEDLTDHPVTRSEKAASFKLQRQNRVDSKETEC
PLC-beta3 inh: blocks human PLC-beta3 enzyme activity; Purified PLC-beta3, fluorogenic substrate, fluorescence; 0.18% of 370,000 active; inhibition, % at 12.2 µM; in the data active = inhibition above about 11%
PLC-gamma1 inh: blocks human PLC-gamma1 enzyme activity | 0.84% of 370,000 active | purified PLC-gamma1, fluorogenic substrate, fluorescence | AID 720700 | inhibition, % at 12.2 µM; in the data active = inhibition above about 9.5%
HGIII-sPLA2 inh: Inhibits HGIII-sPLA2 liposome hydrolysis, primary screen. inhibition, % at 12.2 µM. 0.56% of 370,000 active. Q9NZ20. QFRET BODIPY PC-A2 liposome hydrolysis, fluorescence;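 active = inhibition above mean plus 3 SD of compounds lying within the high and low control bounds, cut at about 19% in these data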
ADAM10 inh: inhibits human ADAM10. O14672. recombinant ADAM10, EDANS/DABCYL FRET peptide cleavage, 3 h. inhibition, % at 7 µM. 0.62% of 370,000 active;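 active = inhibition above a per-campaign cutoff equal to the mean of compounds falling between control-based bounds plus 3 SD, cut at about 20% in these data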
KLK7 zymogen act: activates the human kallikrein-7 zymogen; P49862; purified proKLK7, EDANS-DABCYL substrate fluorescence; 100% is mature enzyme control, 0% vehicle; activation, % at 7 µM; 0.9% of 370,000 active; AID 652039;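 active = activation above the mean of all tested compounds plus 3 SD, computed per campaign excluding outliers beyond control limits, cut at about 13% in these data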
KLK7 act conf: confirmation of human kallikrein-7 zymogen activators. purified proKLK7, EDANS-DABCYL substrate fluorescence; scaled: vehicle 0, mature enzyme 100. shares compounds with KLK7 zymogen act. 68% of 3,200 active. activation, % at 7 µM. AID 686949;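 active = activation, as change over the incubation, above the mean of all tested compounds plus 3 SD, cut at about 13% in these data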
EDANS interfere: fluorescence interference counter-screen for KLK7 activators; shares compounds with KLK7 zymogen act; EDANS-DABCYL substrate fluorescence interference, no enzyme, 4 h; solvent 0%, active enzyme control 100%; activation, % at 7 µM; 80% of 3,200 active;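 active = activation above the all-compound mean plus 3 SD, ignoring values outside control-based bounds, cut at about 4.8% in these data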;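 note: value is the 4 h activation minus the activation read at time zero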
EDANS interf: optically interferes with EDANS-DABCYL fluorescence, kallikrein-7 activator counter-screen | shares compounds with KLK7 zymogen act | EDANS-DABCYL peptide fluorescence interference, no enzyme | EC50, µM | 20% of 250 active | AID 720493;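 active = compounds that raise the fluorescence signal in this interference counterscreen, with EC50 at or below 10 µM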;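 note: intact quenched peptide substrate alone read at 355 nm excitation and 520 nm emission; signal is fluorescence gain from T0 to T4 after four hours at room temperature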
Of the large screens only hits and unclear results are named; the others gave an inactive call (follow-up assays come after a bar, where shown).

COCCCNC(=O)C[C@H]1C[C@H](C(=O)N2CCCCC2)[C@@]2(C)c3[nH]c4cc(-c5ccco5)ccc4c3CCN2C1=O	KLK7 zymogen act 170 | KLK7 act conf 88 | EDANS interfere 114
COC(=O)COc1ccc2c(c1)O/C(=C\c1ccco1)C2=O	none
COc1ccccc1CCC(=O)Oc1ccccc1C#N	none
COc1ccc(N(C(=O)C2COc3ccccc3O2)C(C(=O)NC2CCCCC2)c2ccccc2)cc1OC (stereo not drawn)	none
C[C@]12c3[nH]c4cc(-c5ccco5)ccc4c3CCN1C(=O)[C@@H](CC(=O)NCc1cccc(C(F)(F)F)c1)C[C@@H]2C(=O)N1CCOCC1	KLK7 zymogen act 16 | KLK7 act conf inactive | EDANS interfere inactive
C=CCN(c1ccccc1)S(=O)(=O)c1cccc(C(=O)Oc2ccc3c(C)cc(=O)oc3c2)c1	KLK7 zymogen act 42 | KLK7 act conf 405 | EDANS interfere 422
COCCSc1ccccc1C(=O)Nc1ccncc1	none
O=C(NC1CC1)c1ccc(-c2cnc3cccnn23)cc1	KLK7 zymogen act 77 | KLK7 act conf 83 | EDANS interfere 79
Cc1cc(NC(=O)c2cccc(C)c2[N+](=O)[O-])no1	none
COc1ccc(C2CC(=O)C(c3ccccc3)=CN2Cc2ccccc2)cc1 (stereo not drawn)	none
CC(C)CNC(=O)COC(=O)c1cc(Cl)cc(Cl)c1N	KLK7 zymogen act 21 | KLK7 act conf inactive | EDANS interfere inactive
Cc1cc(=O)oc2c(CN3CCCCC3)c(O)ccc12	KLK7 zymogen act 118.2 | KLK7 act conf 71.3 | EDANS interfere 73.2
Nc1ccc(-c2nc3ccc(C(=O)O)cc3s2)cc1	KLK7 zymogen act 79 | KLK7 act conf 75 | EDANS interfere 76
Cc1nc2ccc(-c3nc4cc(N)ccc4o3)cc2[nH]1	KLK7 zymogen act 28 | KLK7 act conf 46 | EDANS interfere 49
CC(=O)c1cn(-c2ccc([N+](=O)[O-])cc2)c(=O)n(C)c1=O	none
Cc1ccc(/C=C/c2nc3ccccc3[nH]2)o1	KLK7 zymogen act 20.7 | KLK7 act conf 31.4 | EDANS interfere 30.1
CN1C(=O)c2cc(NC(=O)Nc3ccccc3)ccc2OC[C@H]2O[C@@H](CC(=O)NCc3ccc(-c4ccccc4)cc3)CC[C@@H]21	none
COc1ccc(OC)c(C=Nc2ccccc2-c2nc3ccccc3[nH]2)c1	KLK7 zymogen act 31 | KLK7 act conf inactive | EDANS interfere inactive
Cc1cc(=O)oc2c(CN(C)Cc3ccccc3)c(O)ccc12	KLK7 zymogen act 74.7 | KLK7 act conf 72.2 | EDANS interfere 78.3
O=c1cc(-c2ccccc2)c2cc(Cl)c(O)c(CN3CCOCC3)c2o1	none
COc1ccccc1N(CC(O)Cn1c2ccccc2c2ccccc21)S(=O)(=O)c1ccccc1 (stereo not drawn)	none
NC(N)=NCCCC(NC(=O)c1ccccc1)C(=O)Nc1ccc2ccccc2c1 (stereo not drawn)	none
O=C(O)CCCNC(=O)CC1S/C(=N/N=C/c2ccccc2O)NC1=O (stereo not drawn)	KLK7 zymogen act 24.6 | KLK7 act conf 27.3 | EDANS interfere 34.3
COc1ccc(OC)c(-c2csc(NC(=O)CSc3ccc(Br)cc3)n2)c1	none
Cc1nc2nc(CCNS(=O)(=O)c3ccc(Cl)cc3)cn2nc1C	KLK7 zymogen act 24 | KLK7 act conf 75 | EDANS interfere 75
Nc1[nH]c(C(=O)c2ccccc2)c(-c2cccc3ccccc23)c1C(=O)NC1CCCCC1	none
Cc1cc(C)c(S(=O)(=O)/N=C2\C=C(Nc3ccc(C(=O)O)cc3)C(=O)c3ccccc32)c(C)c1	none
Cc1cc(O)c(C(=O)Nc2cccc(Cl)c2)c(=O)n1C	none
FC(F)(F)c1cc(-c2cccs2)nc2ncnn12	KLK7 zymogen act 19 | KLK7 act conf 67 | EDANS interfere 66
CN1CCN(c2ccc(-c3csc(N4CCC(C(N)=O)CC4)n3)cc2)CC1	none (no result: KLK7 zymogen act)
CC(=O)c1cccc(NS(=O)(=O)N2CCOCC2)c1	none
COc1ccc(-n2c(SCC(=O)Nc3ccc(Oc4ccccc4)cc3)nnc2-c2ccccc2)cc1	none
CCOC(=O)c1c(-c2ccccc2)csc1NC(=O)CSc1nc(C)cc(C)n1	none
C[C@@H]1CN([C@H](C)CO)C(=O)c2ccccc2-c2ccccc2CO[C@@H]1CN(C)C(=O)Nc1ccccc1	none
Cc1ccc(/C=C2\Oc3c(ccc(O)c3CN3CCN(CCO)CC3)C2=O)cc1	KLK7 zymogen act 96 | KLK7 act conf 79 | EDANS interfere 73
CCN(CC)CCN1C(=O)c2ccccc2NC1c1ccc(Br)cc1 (stereo not drawn)	KLK7 zymogen act 60.8 | KLK7 act conf inactive | EDANS interfere 23.2
Cc1ccc2c(CN3CCOCC3)cc(=O)oc2c1C	none
O=c1oc2c(CN3CCOCC3)c(O)c(Cl)cc2c2c1CCC2	KLK7 zymogen act 122 | KLK7 act conf 81 | EDANS interfere 78
COc1cc2cc(CN(Cc3nnnn3Cc3ccccc3)CC3CCCO3)c(=O)[nH]c2cc1OC (stereo not drawn)	KLK7 zymogen act 41 | KLK7 act conf inactive | EDANS interfere inactive
O=c1[nH]c2cc3c(cc2cc1CN(Cc1nnnn1C1CCCC1)C1CCCC1)OCCO3	KLK7 zymogen act 29 | KLK7 act conf inactive | EDANS interfere inactive
CC(NCC(=O)Nc1ccccc1C(=O)NC1CC1)c1cccc(C(F)(F)F)c1 (stereo not drawn)	none
COc1ccc(/C=C2\CCc3c2nc2ccccc2c3C(=O)O)cc1OC	KLK7 zymogen act 16 | KLK7 act conf 55 | EDANS interfere 65
Cc1ccccc1C1N=C2Oc3ccccc3C=C2C(=O)N1 (stereo not drawn)	KLK7 zymogen act 35.0 | KLK7 act conf 72.0 | EDANS interfere 72.6
Cc1ccc2[nH]c3c(c2c1)SC(C)(C)CC3=O	KLK7 zymogen act 15 | KLK7 act conf 13 | EDANS interfere 16
O=C(COc1ccc2cc(-c3ccccc3)c(=O)oc2c1)NCC1CCC(C(=O)O)CC1 (stereo not drawn)	KLK7 zymogen act 21 | KLK7 act conf 60 | EDANS interfere 72
CCN(CC)CCN1C(=O)c2ccccc2NC1c1ccc(F)cc1 (stereo not drawn)	KLK7 zymogen act 91.5 | KLK7 act conf 37.0 | EDANS interfere 34.5
COc1ccc(C(=O)Oc2ccc3ccc(=O)oc3c2)cc1OC	KLK7 zymogen act 14 | KLK7 act conf 197 | EDANS interfere 193
